These results are taken from PubChem BioAssay (NCATS).

Records with an inconclusive call do not appear. Activity calls are given as the source filed them. Unless noted, calls follow the shape of the dose curve; as a rule, active = well fitted curve in the direction sought with a large enough effect; inconclusive = small, poorly fitted or top-dose-only effect, or another doubt; inactive = no such curve, though single readings can be large; an effect the other way counts as inactive or inconclusive.

In test [1] the target is Glucocorticoid receptor (Homo sapiens) (UniProt P04150). As to the kind of experiment: GR-EFC Redistribution (AID 451; calls by dose curve; also: potency is read from the fitted curve at half-maximal effect). The following applies: CHO-K1 GR-EFC translocation, beta-gal luminescence, 2 h. The method in brief: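 CHO-K1 cells stably expressing nuclear-localized β-gal enzyme acceptor and GR fused C-terminally to the enzyme donor fragment; ligand-driven nuclear translocation restores β-gal by complementation. Compounds titrated up to 46 uM final, 2 h at 37 °C; luminescence read.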

Test [2] deals with Mitogen-activated protein kinase 10 (Mus musculus) (UniProt Q61831). As to the kind of experiment: JNK3 AlphaScreen Assay (AID 530; active = well fitted curve in either direction with a large enough effect, not every such curve was filed as active;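 also: kinase came from lysate of stimulated human HepG2 cells; % is scaled to controls: 0 for no effect and ±100 for the full control effect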). The following applies: JNK3 lysate, c-Jun phosphorylation; series mostly up to 25.6 µM. In outline: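 Biotinylated GST-cJun(1-79) served as substrate for JNK3 in HepG2 lysates stimulated with IL-1beta and TNF-alpha. ATP was 10 uM final, pH 7.6. Ser73 phosphorylation was quantified by AlphaScreen (680 nm excitation).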
(Bead proximity is the source of the signal in Alpha formats.)

Test [3] is described as follows: qHTS Assay for Lipid Storage Modulators (AID 1519; calls by dose curve; as to activity change, negative = inhibition: % is scaled to controls: 0 for no effect and ±100 for the full control effect). The following applies: Drosophila S3 cells, BODIPY lipid droplet/cell ratio, laser cytometry, cells loaded with oleic acid. The method in brief:
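Cells seeded at 5,000 per well were treated with compounds over a concentration series and loaded with oleic acid (400 uM, as added). Lipid droplet fluorescence (488 nm excitation, 500-530 nm channel) was read by laser-scanning cytometry and normalized to 20 uM Triacsin C.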
A general note: In qHTS, concentration-response curves come from the screen itself.

Test [4] deals with Ubiquitin carboxyl-terminal hydrolase 1 (Homo sapiens) (UniProt O94782). The experiment in a line: Inhibitors of USP1/UAF1: Pilot qHTS (AID 504865).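 Also: rhodamine fluorescence freed from ubiquitin-rhodamine substrate followed over time; top concentration of the series differs between compounds; % is scaled to controls: 0 for no effect and ±100 for the full control effect; nearly all actives have a fitted effect of over 35% in size.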 The following applies: purified USP1/UAF1, Ub-rhodamine cleavage fluorescence; series mostly up to 114 µM. The method in brief:
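USP1/UAF1 complex at 1 nM preincubated 15 min at room temperature with compound, then Ub-Rho substrate added at 150 nM final. Fluorescence (480/540 nm) read kinetically in 50 mM HEPES pH 7.8, 0.5 mM EDTA, 1 mM TCEP, 0.1 mg/ml BSA, 0.01% Tween-20.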

Test [5] has as its target 3',5'-cyclic-AMP phosphodiesterase 4B (Homo sapiens) (UniProt Q07343). The experiment in a line: qHTS Assay for Inhibitors of PDE-IV (AID 607; active = well fitted activation curve with a large enough effect in the main read-out, with a control signal flat, not every such curve was filed as active; also: % of control where 0% means no effect). The following applies: HEK293 ACTOne CNG channel cells, membrane potential fluorescence; series mostly up to 22.9 µM. In outline:
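HEK293 ACTOne cells with CNG channel (1000/well), endogenous PDE4; membrane potential dye, compounds up to 22.9 uM final. Fluorescence Ex 535/Em 590; RO 20-1724 (100 uM final) as reference.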

Test [6] deals with ATP-dependent 6-phosphofructokinase (Trypanosoma brucei brucei) (UniProt O15648). As to the kind of experiment: qHTS Assay to Find Inhibitors of T. brucei phosphofructokinase: hit validation (AID 492961).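 Also: luminescence reports ADP formed as PFK phosphorylates fructose-6-phosphate with ATP; % is scaled to controls: 0 for no effect and ±100 for the full control effect.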 The following applies: T. brucei PFK, ADP-Glo luminescence; series mostly up to 24.3 µM. In outline: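 Reaction: 0.1 M triethanolamine pH 8.0, 5 mM MgCl2, F6P 0.5 mM, ATP 0.1 mM, PFK 1.25 nM, 45 min RT. Read-out: ADP-Glo luminescence. Analysis: concentration-response fits, classed by r2 and efficacy.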

Test [7] has as its target Luciferin 4-monooxygenase (Photinus pyralis) (UniProt P08659). As to the kind of experiment: Biochemical firefly luciferase enzyme assay for NPC (AID 624030).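 Also: purified P. pyralis luciferase at 10 nM with luciferin and ATP substrate; 0% = DMSO and -100% = full luciferase inhibition by PTC124 control; nearly all actives have a fitted effect of over 70% in size.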 The following applies: purified P. pyralis luciferase, luminescence, 5 min; series mostly up to 24.9 µM. In outline: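 Counter-screen for direct inhibition of the luciferase enzyme by approved-drug library compounds, run at 10 nM enzyme in 50 mM Tris acetate (final). Luminescence was read within 5 min of enzyme-buffer addition and normalized to PTC124 versus DMSO (0%).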

Test [8] is described as follows: qHTS profiling for inhibitors of Plasmodium falciparum proliferation (AID 504749).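 Also: 0% = DMSO vehicle and full inhibition = artemisinin control; nearly all actives have a fitted effect of over 60% in size.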 The following applies: P. falciparum in erythrocytes, SYBR Green DNA, 72 h, at 12.8 µM (top of the series). The method in brief:
(§1)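 Fluorescence of SYBR Green-bound parasite DNA, read at 485/535 nm, served as the growth measure. Infected erythrocytes were cultured with compound 72 h; artemisinin (0.29 uM) and DMSO wells defined the normalization range.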

The next test relates to AS120. Described as above. The following applies: P. falciparum in erythrocytes, SYBR Green DNA, 72 h; series mostly up to 12.8 µM. The method in brief: as §1
The subject of another test is C2A. Described as above. The following applies: P. falciparum in erythrocytes, SYBR Green DNA, 72 h; series mostly up to 12.8 µM. The method in brief:
as §1

The subject of a further test is CP191. The description is as above. The following applies: P. falciparum in erythrocytes, SYBR Green DNA, 72 h; series mostly up to 12.8 µM. In outline: as §1
For a further test, the system named is CP217. Described as above. The following applies: P. falciparum in erythrocytes, SYBR Green DNA, 72 h; series mostly up to 12.8 µM. The method in brief: as §1
The next test relates to CP305. Described as above. The following applies: P. falciparum in erythrocytes, SYBR Green DNA, 72 h; series mostly up to 12.8 µM. In outline: as §1
For the next test, the system named is CP329. Described as above. The following applies: P. falciparum in erythrocytes, SYBR Green DNA, 72 h; series mostly up to 12.8 µM. In outline:
as §1

For a further test, the system named is ECU. The description is as above. The following applies: P. falciparum in erythrocytes, SYBR Green DNA, 72 h; series mostly up to 12.8 µM. In outline: as §1
A further test deals with FAB9. The description is as above. The following applies: P. falciparum in erythrocytes, SYBR Green DNA, 72 h; series mostly up to 12.8 µM. The method in brief:
as §1

The subject of another test is N140. Described as above. The following applies: P. falciparum in erythrocytes, SYBR Green DNA, 72 h; series mostly up to 12.8 µM. In outline:
as §1

For a further test, the system named is PC15. The description is as above. The following applies: P. falciparum in erythrocytes, SYBR Green DNA, 72 h; series mostly up to 12.8 µM. In outline:
as §1

A further test has as its system PC49. Described as above. The following applies: P. falciparum in erythrocytes, SYBR Green DNA, 72 h; series mostly up to 12.8 µM. In outline: as §1
The subject of the next test is TAB165. The test is described as above. The following applies: P. falciparum in erythrocytes, SYBR Green DNA, 72 h; series mostly up to 12.8 µM. The method in brief:
as §1

[9] abbreviates: measured here: cell count channel max response.
Setting [10] is: measured here: lipid channel max response.

Chain of Glucocorticoid receptor (Homo sapiens) (P04150 whole entry, looked up, the tested form may be a part): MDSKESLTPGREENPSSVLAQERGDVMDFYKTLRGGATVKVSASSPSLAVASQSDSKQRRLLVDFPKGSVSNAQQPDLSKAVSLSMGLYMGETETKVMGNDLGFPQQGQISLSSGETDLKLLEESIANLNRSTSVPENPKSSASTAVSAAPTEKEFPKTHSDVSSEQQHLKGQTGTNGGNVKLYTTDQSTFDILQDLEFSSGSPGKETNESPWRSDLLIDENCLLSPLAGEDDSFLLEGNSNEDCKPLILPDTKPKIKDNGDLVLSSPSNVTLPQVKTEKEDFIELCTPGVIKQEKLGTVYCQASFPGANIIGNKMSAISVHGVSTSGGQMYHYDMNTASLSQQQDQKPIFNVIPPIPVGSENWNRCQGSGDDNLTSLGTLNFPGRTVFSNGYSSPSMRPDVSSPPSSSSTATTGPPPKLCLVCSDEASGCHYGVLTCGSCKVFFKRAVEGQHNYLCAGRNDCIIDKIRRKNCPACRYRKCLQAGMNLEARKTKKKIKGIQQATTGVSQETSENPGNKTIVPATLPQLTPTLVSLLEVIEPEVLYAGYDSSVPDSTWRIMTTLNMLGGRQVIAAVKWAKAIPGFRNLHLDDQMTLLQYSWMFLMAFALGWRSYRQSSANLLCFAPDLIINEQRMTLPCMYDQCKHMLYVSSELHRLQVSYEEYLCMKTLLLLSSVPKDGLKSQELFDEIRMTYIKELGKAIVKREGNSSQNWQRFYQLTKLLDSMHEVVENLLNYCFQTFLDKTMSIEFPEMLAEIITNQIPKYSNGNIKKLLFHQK
Chain of Luciferin 4-monooxygenase (Photinus pyralis) (P08659 whole entry, looked up): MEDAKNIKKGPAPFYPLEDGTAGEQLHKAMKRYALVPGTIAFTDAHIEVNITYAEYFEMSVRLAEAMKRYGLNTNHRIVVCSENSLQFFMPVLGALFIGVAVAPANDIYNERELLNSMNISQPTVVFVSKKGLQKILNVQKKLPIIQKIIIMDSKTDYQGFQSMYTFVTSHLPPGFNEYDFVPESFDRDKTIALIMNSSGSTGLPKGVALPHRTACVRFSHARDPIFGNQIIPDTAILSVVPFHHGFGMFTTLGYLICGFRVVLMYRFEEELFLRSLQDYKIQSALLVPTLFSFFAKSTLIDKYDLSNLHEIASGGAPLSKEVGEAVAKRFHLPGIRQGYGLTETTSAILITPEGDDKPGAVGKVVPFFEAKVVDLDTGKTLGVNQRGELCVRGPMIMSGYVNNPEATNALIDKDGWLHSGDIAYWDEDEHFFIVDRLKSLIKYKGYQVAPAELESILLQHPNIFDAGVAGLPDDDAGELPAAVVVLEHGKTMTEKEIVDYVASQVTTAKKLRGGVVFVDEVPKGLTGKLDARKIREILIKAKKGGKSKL
Chain of 3',5'-cyclic-AMP phosphodiesterase 4B (Homo sapiens) (Q07343 whole entry, looked up): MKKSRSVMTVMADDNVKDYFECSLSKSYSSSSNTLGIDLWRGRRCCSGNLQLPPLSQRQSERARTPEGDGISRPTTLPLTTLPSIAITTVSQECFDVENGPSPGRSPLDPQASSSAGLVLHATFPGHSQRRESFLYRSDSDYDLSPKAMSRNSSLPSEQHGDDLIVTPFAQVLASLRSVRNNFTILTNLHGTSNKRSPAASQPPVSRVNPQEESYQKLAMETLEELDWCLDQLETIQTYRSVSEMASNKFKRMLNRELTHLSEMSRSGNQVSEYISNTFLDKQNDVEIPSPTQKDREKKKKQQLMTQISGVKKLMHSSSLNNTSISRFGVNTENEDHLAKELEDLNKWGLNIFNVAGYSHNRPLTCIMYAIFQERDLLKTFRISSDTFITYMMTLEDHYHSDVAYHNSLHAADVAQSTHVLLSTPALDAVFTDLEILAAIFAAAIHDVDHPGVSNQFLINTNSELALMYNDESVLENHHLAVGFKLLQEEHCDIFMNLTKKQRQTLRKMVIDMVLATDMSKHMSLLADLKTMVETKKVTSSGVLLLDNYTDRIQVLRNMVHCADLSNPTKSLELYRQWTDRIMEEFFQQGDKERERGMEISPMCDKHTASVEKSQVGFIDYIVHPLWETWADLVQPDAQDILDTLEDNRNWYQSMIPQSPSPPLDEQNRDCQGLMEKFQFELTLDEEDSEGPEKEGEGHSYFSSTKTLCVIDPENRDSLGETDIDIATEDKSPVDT
Chain of Ubiquitin carboxyl-terminal hydrolase 1 (Homo sapiens) (O94782 whole entry, looked up): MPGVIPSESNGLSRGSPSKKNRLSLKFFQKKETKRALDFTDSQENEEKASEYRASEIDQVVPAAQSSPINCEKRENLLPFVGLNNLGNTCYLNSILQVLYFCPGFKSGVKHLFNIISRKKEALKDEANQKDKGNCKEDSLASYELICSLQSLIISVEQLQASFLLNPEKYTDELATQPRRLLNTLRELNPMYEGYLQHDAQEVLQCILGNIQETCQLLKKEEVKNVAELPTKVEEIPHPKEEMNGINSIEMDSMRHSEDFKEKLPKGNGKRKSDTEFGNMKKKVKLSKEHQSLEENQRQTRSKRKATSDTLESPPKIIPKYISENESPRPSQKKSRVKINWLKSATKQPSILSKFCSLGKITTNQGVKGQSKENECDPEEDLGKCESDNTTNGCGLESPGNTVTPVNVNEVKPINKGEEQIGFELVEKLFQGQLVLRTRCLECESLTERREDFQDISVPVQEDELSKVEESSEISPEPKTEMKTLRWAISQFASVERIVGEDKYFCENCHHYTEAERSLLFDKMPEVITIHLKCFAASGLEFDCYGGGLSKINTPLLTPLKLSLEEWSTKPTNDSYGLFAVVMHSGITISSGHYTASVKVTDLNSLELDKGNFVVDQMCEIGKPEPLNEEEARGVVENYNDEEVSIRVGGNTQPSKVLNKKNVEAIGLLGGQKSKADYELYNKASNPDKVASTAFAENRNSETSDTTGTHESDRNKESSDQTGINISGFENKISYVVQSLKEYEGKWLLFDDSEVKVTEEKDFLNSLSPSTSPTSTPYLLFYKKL
Chain of ATP-dependent 6-phosphofructokinase (Trypanosoma brucei brucei) (O15648 whole entry, looked up): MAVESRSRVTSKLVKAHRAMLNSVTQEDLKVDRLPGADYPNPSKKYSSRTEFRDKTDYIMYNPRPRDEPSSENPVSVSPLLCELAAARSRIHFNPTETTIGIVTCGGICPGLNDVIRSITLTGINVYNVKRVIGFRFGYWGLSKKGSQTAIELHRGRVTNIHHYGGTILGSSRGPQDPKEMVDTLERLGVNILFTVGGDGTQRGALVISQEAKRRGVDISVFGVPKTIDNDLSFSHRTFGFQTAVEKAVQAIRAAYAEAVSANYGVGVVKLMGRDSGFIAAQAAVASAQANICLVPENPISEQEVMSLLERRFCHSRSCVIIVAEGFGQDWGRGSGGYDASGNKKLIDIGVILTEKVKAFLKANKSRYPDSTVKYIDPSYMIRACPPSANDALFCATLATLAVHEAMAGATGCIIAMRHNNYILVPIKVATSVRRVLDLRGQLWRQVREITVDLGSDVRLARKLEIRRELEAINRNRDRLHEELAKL

Turning to `CNCCC=C1c2ccccc2C=Cc2ccccc21`, the Potency in test [1] was > 20.6 µM (inactive). The Potency result in test [2] and in [4] was “inactive” in each case. Also, the activity change, negative = inhibition in [3] (at 25.7 µM (top of the series)) is -3.6% (inactive). Further, the max response in [3] (setting [9]) was -2.2%; in [3] (setting [10]) it was -8.1%.

As to `NS(=O)(=O)c1cc2c(cc1C(F)(F)F)N[C@H](Cc1ccccc1)NS2(=O)=O`, the Potency entry (in test [2]; in test [7]; in the test with AS120; in the test on C2A; with CP191; in the test on CP217) was “inactive” in each case. The Potency result in the test with CP305, in the test with CP329, in the test with ECU, in the test with FAB9, in the test on N140 and with PC15 was “inactive” each time. Also, the Potency result in the test with PC49 and in the test with TAB165 was “inactive” in each case. Further, the result in test [5] and in test [6] was inactive. Further, the activity change, negative = inhibition in test [3] (at 25.7 µM (top of the series)) is 1.42% (inactive). Further, the max response is -8.69% in test [3] (setting [9]) and -8.81% in test [3] (setting [10]). In test [8] (parasite line A), the activity, negative = inhibition is -1.91% (inactive).

`C[N+]1(C)C[C@@H](O)C[C@@H]1C(=O)[O-]`: the Potency in test [1] was > 20.6 µM (inactive). The Potency entry in test [2] and in [4] was “inactive” in each case. The result in test [5] was inactive. For the same compound, the activity change, negative = inhibition in [3] (at 25.7 µM (top of the series)) is -1.53% (inactive). Besides, the max response in [3] (setting [9]) is -1.48%; in [3] (setting [10]), -3.42%.

With `NC(=O)c1ccc[n+]([C@@H]2O[C@H](COP(=O)([O-])OP(=O)(O)OC[C@H]3O[C@@H](n4cnc5c(N)ncnc54)[C@@H](O)[C@@H]3O)[C@@H](O)[C@@H]2O)c1`, the Potency entry (in [2]; in [4]; in test [7]; in the test with AS120; in the test on C2A; with CP191) was “inactive” each time. In addition, the Potency entry in the test on CP217, in the test on CP305, with CP329, in the test with ECU, with FAB9 and in the test with N140 was “inactive” each time. Also, the Potency entry in the test on PC15, in the test with PC49 and with TAB165 was “inactive” throughout. In test [5], the outcome was inactive. Further, the activity change, negative = inhibition in [3] (at 25.7 µM (top of the series)) was -1.1% (inactive). Also, the max response was -9.17% in [3] (setting [9]) and -22.7% in test [3] (setting [10]). The activity, negative = inhibition in test [8] (parasite line A) was 0.56% (inactive); in test [8] (parasite line B), 2.43% (inactive).

As to `CC(=O)N[C@H](CS)C(=O)O`, the Potency in [1] is > 46 µM (inactive). Further, the Potency result in [2] and in [4] was “inactive” each time. In addition, the activity change, negative = inhibition in [3] (at 57.5 µM (top of the series)) is 4.08% (inactive). The max response in test [3] (setting [9]) stood at 2.82%; in [3] (setting [10]), 18.6%.

In the case of `c1ccc2c3c([nH]c2c1)[C@@H]1[C@H]2CC[C@H]([C@H]4CCCN[C@H]42)N1CC3`, the Potency in test [1] was > 20.6 µM (inactive). The Potency result in [2] was “inactive”. Besides, the outcome in [5] was inactive. For the same compound, the activity change, negative = inhibition in test [3] (at 25.7 µM (top of the series)) is -1.37% (inactive). Also, the max response in [3] (setting [9]) was 0.348%; in test [3] (setting [10]), -3.2%.

For the compound `CN(C)c1ccc(-c2nccc(NCc3ccccc3)n2)cc1`, the Potency in test [1] was > 46 µM (inactive). Also, the Potency entry in test [2] and in test [4] was “inactive” throughout. Further, the activity change, negative = inhibition in test [3] (at 57.5 µM (top of the series)) is 2.02% (inactive). For the same compound, the values for the max response in [3] (setting [9]) and in [3] (setting [10]) were -4.09% and -1.11%, respectively.

As to `FC(F)(F)c1ccccc1-c1ccc2ncnc(NC3CCNCC3)c2c1`, the Potency in test [1] is > 46 µM (inactive). Besides, the Potency entry in test [2] and in test [4] was “inactive” in each case. In test [3] (at 57.5 µM (top of the series)), the activity change, negative = inhibition is -0.848% (inactive). Besides, the max response in test [3] (setting [9]) stood at 8.99%; in test [3] (setting [10]) it was 6.31%.

Consider `CC[C@@H]1OC(=O)[C@H](C)[C@H](O[C@@H]2C[C@](C)(OC)[C@H](O)[C@H](C)O2)[C@H](C)[C@H](O[C@@H]2O[C@@H](C)C[C@@H](N(C)C)[C@@H]2O)[C@](C)(O)C[C@H](C)C(=NOCOCCOC)[C@H](C)[C@H](O)[C@]1(C)O`, for which the Potency in test [1] was > 20.6 µM (inactive). Moreover, the Potency entry (in test [2]; in test [7]; in the test with AS120; with C2A; in the test on CP217; in the test on CP305) was “inactive” in each case. Besides, the Potency entry with CP329, with ECU, with FAB9, in the test on N140, with PC15 and with PC49 was “inactive” each time. In addition, in the test on TAB165, the Potency result is “inactive”. Besides, the compound was called inactive in test [5] and in test [6]. Also, the activity change, negative = inhibition in test [3] (at 25.7 µM (top of the series)) is 0.83% (inactive). Further, the max response was -2.35% in test [3] (setting [9]) and -1.19% in test [3] (setting [10]). Besides, the activity, negative = inhibition in test [8] (parasite line B) is -20.4% (inactive).
